{"source": "PubChem BioAssay AID893", "about": "(National Center for Advancing Translational Sciences (NCATS), 2007)", "note": "Out of some 75,000 compounds screened, about 5,700 (7.6%) were called active. Inconclusive results (about 7%) are left out. This is one part of a sample in which actives are shown more often than they occur. The call rests on the fitted dose curve; in most records, active means well fitted inhibition curve with a large enough effect; inconclusive means small, poorly fitted or top-dose-only effect; inactive means no such curve, though single readings can be large or run the other way. On the % scale 0 is the no-effect control and ±100 the full control effect; potency means the concentration at half of the fitted maximal effect.", "data": [{"target": "3-hydroxyacyl-CoA dehydrogenase type-2 (Homo sapiens) (UniProt Q99714)", "assay": "qHTS Assay for Inhibitors of HSD17B4, hydroxysteroid (17-beta) dehydrogenase 4;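 further: the protocol describes HADH2 (HSD17B10) and not the HSD17B4 of the title; nearly all actives have a fitted effect of over 70% in size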", "conditions": "recombinant HSD17B10, NADH fluorescence kinetic; series mostly up to 57.1 µM; activity change, negative = inhibition: at the top concentration", "procedure,_shortened": "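Enzyme plus compound, 15 min room temperature; substrate mix added (NAD+ 1 mM, beta-hydroxybutyryl-CoA 90 uM final); plates read kinetically for NADH fluorescence. HADH2 was His-tagged, E. coli-derived, 20 nM.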", "values": [{"compound": "O=C(COc1ccccc1F)NC1CC1", "activity change, negative = inhibition": "12.2% (inactive)"}, {"compound": "COc1ccc2[nH]cc(CCNc3ncnc4ccc(-c5ccccc5CN(C)C)cc34)c2c1", "activity change, negative = inhibition": "14.2% (inactive)"}, {"compound": "Cn1c(=O)n(C)c2cc(C(=O)Nc3ccc4c(c3)OCO4)ccc21", "activity change, negative = inhibition": "5.94% (inactive)"}, {"compound": "CN(C)c1ncc2nc(-c3ccc(F)cc3)c(=O)n(Cc3ccc(F)cc3)c2n1", "Potency": "3.98 µM (active)"}, {"compound": "COc1ccccc1N1CCN(C(=O)CSc2nnc(-c3ccoc3C)o2)CC1", "activity change, negative = inhibition": "-20.2% (inactive)"}, {"compound": "COc1ccc(-n2c(SC)nc(O)cc2=O)cc1", "activity change, negative = inhibition": "8.7% (inactive)"}, {"compound": "CCc1ccc(Nc2ncc3c(n2)CC(c2ccco2)CC3=O)cc1", "note": "(centres undefined)", "Potency": "20 µM (active)"}, {"compound": "CC(=O)Nn1cc2c(=O)n(C)c(=O)n(C)c2c1", "activity change, negative = inhibition": "5.62% (inactive)"}, {"compound": "CC(C)CN1CCc2nc(-c3ccccc3)c3c(c2C1)COC(C)C3", "note": "(centres undefined)", "activity change, negative = inhibition": "-2.26% [at 11.4 µM] (inactive)"}, {"compound": "CN(CCc1ccccn1)S(=O)(=O)c1ccc2c3c(cccc13)C(=O)N2", "Potency": "31.6 µM (active)"}, {"compound": "O=C(CC1NCCNC1=O)Nc1ccc(Oc2ccccc2)cc1", "note": "(centres undefined)", "activity change, negative = inhibition": "0.426% (inactive)"}, {"compound": "CCOC(=O)c1cc2n(c1N)-c1ccccc1C2=O", "activity change, negative = inhibition": "-13.6% (inactive)"}, {"compound": "C=C(C)C1CC=C(C)C(O)C1", "note": "(centres undefined)", "activity change, negative = inhibition": "4.89% (inactive)"}, {"compound": "Cc1cc(C)c2cc(CN(Cc3cccs3)Cc3nnnn3CC3CCCO3)c(=O)[nH]c2c1", "note": "(centres undefined)", "activity change, negative = inhibition": "-5.81% (inactive)"}, {"compound": "CC(C)c1cc(CN(C)C)c(O)c(C(C)(C)C)c1", "activity change, negative = inhibition": "5.05% [at 11.4 µM] (inactive)"}, {"compound": "COc1ccc(-c2ccnc(SCC(=O)N3CCOCC3)n2)cc1", "Potency": "25.1 µM (active)"}, {"compound": "Cc1cc(N(C)C)cc(C)[n+]1[O-]", "activity change, negative = inhibition": "-0.103% (inactive)"}, {"compound": "CC(=NCC1CCCO1)c1c(O)[nH]c(=O)[nH]c1=O", "note": "(centres undefined)", "activity change, negative = inhibition": "1.09% (inactive)"}, {"compound": "CCOC(=O)CSc1nc2c(c(=O)n(C)c(=O)n2C)n1Cc1ccccc1F", "activity change, negative = inhibition": "3.77% (inactive)"}, {"compound": "Oc1ccc(-c2csc(Nc3cccnc3)n2)cc1", "activity change, negative = inhibition": "3.13% (inactive)"}, {"compound": "O=C(CN(CC1CCCO1)C(=O)CNS(=O)(=O)c1ccccc1)NCc1ccccc1", "note": "(centres undefined)", "activity change, negative = inhibition": "3.8% (inactive)"}, {"compound": "CC(=O)Oc1ccc2c(C)c(CC(C)O)c(=O)oc2c1", "note": "(centres undefined)", "Potency": "2 µM (active)"}, {"compound": "CCOC(=O)c1ccc(N2C(=O)CC(Sc3nc(O)c(CC)c(=O)[nH]3)C2=O)cc1", "note": "(centres undefined)", "activity change, negative = inhibition": "-10.9% (inactive)"}, {"compound": "CCN1C(=O)CS/C1=N\\c1nccs1", "activity change, negative = inhibition": "0.908% (inactive)"}, {"compound": "CC(C)[C@H]1CC[C@@H](C)C[C@H]1O", "activity change, negative = inhibition": "19.7% (inactive)"}, {"compound": "Cc1c(C)c2cc3c4c(oc3c(C)c2oc1=O)CCCC4", "activity change, negative = inhibition": "-7.6% (inactive)"}, {"compound": "COC(=O)NC(c1ccccc1)[C@]1(C(C)=O)CCCC1=O", "note": "(some centres undefined)", "activity change, negative = inhibition": "3.19% [at 11.4 µM] (inactive)"}, {"compound": "O=C(Nc1ccccc1N1CCCCC1)c1cccc(F)c1", "activity change, negative = inhibition": "-4.57% (inactive)"}, {"compound": "O=C(CNS(=O)(=O)c1ccc(Br)s1)NCc1ccc2c(c1)OCO2", "activity change, negative = inhibition": "6.92% (inactive)"}, {"compound": "Cc1ccc(Cn2ccc(NC(=O)c3cc(C(C)C)on3)n2)cc1", "activity change, negative = inhibition": "-3.93% (inactive)"}, {"compound": "O=C(c1cn(-c2ccccc2)nc1-c1cccnc1)N1CCCCC1", "activity change, negative = inhibition": "-4.88% (inactive)"}, {"compound": "COc1ccc(-c2cc3ccc(OCc4nn[nH]n4)cc3oc2=O)cc1", "Potency": "25.1 µM (active)"}, {"compound": "Cc1cc(NCc2ccco2)n2c(nc3ccccc32)c1C#N", "Potency": "3.16 µM (active)"}, {"compound": "c1nnc2c3c4c(sc3ncn12)CCC4", "activity change, negative = inhibition": "4% (inactive)"}, {"compound": "CC(C)(C)c1nc(NCC2CCCO2)c2nnn(Cc3ccccc3)c2n1", "note": "(centres undefined)", "activity change, negative = inhibition": "3.69% (inactive)"}, {"compound": "CCOC(=O)CSc1nccc(N(C)C)c1C#N", "activity change, negative = inhibition": "-0.126% (inactive)"}, {"compound": "Cc1cccn2c(=O)c3cc(C(=O)NCc4ccccn4)n(C)c3nc12", "Potency": "3.16 µM (active)"}, {"compound": "CCOC(=O)c1cc2cc(C)ccc2[nH]1", "activity change, negative = inhibition": "-29.8% (inactive)"}, {"compound": "COC(=O)[C@@H]1CC[C@H](C)[C@@H](c2ccc(C)cc2)N1C(=O)c1ccc(/C=N\\OC[C@@H](O)COCc2ccco2)cc1", "activity change, negative = inhibition": "-1.91% [at 11.4 µM] (inactive)"}, {"compound": "O=C(Nc1cccc(F)c1)c1ccc(S(=O)(=O)N2CCCC2)cc1", "activity change, negative = inhibition": "1.79% (inactive)"}, {"compound": "CCOC(=O)N1CCN(C(=O)C2CC(c3ccc(F)cc3)=NO2)CC1", "note": "(centres undefined)", "activity change, negative = inhibition": "3.44% (inactive)"}, {"compound": "COC(=O)C(C(=O)OC)[C@@H]1CCCC(=O)C1", "activity change, negative = inhibition": "8.89% [at 11.4 µM] (inactive)"}, {"compound": "COc1ccccc1C(=O)Oc1ccc(N2C(=O)CCC2=O)cc1", "activity change, negative = inhibition": "-11.2% (inactive)"}, {"compound": "CCCCCCN(C(=O)CCCCCN1C(=O)NC(c2ccc(C(F)(F)F)cc2)C(C(=O)OCc2ccccc2)=C1C)C(C(=O)NCCCC)c1ccc(OCC(=O)OC)c(C(=O)OC)c1", "note": "(centres undefined)", "activity change, negative = inhibition": "-15.2% (inactive)"}, {"compound": "Cn1c(-c2ccco2)nc2cc3ccccc3cc21", "Potency": "25.1 µM (active)"}, {"compound": "FC(F)(F)c1cc(-c2cccs2)nc(NCc2ccco2)n1", "Potency": "31.6 µM (active)"}, {"compound": "Cc1ccccc1CSc1nnc(-c2ccccn2)n1N", "activity change, negative = inhibition": "4.98% (inactive)"}, {"compound": "Cc1cc(C)cc(OCc2nnc(SCC(=O)Nc3ccccc3)o2)c1", "activity change, negative = inhibition": "8.07% (inactive)"}, {"compound": "NC1(C(=O)OCc2ccccc2)CCCC1", "activity change, negative = inhibition": "-22.7% [at 11.4 µM] (inactive)"}, {"compound": "O=C(CCCCn1c(=O)[nH]c2ccccc2c1=O)NCc1ccc2c(c1)OCO2", "activity change, negative = inhibition": "-18.5% (inactive)"}, {"compound": "COc1ccc(Cl)cc1S(=O)(=O)N1CCN(CC(=O)C(C)(C)C)CC1", "activity change, negative = inhibition": "5.3% (inactive)"}, {"compound": "C/C(CCN1CCCCc2nc(C)c(C)cc21)=N\\O[C@@H](C)c1cn([C@@H]2COC[C@@H]2O)nn1", "activity change, negative = inhibition": "0.914% [at 11.4 µM] (inactive)"}, {"compound": "COc1ccc2[nH]cc(CCNc3nc(-c4cccc(NS(C)(=O)=O)c4)nc4ccccc34)c2c1", "activity change, negative = inhibition": "-12.8% (inactive)"}, {"compound": "Cc1ccc(S(=O)(=O)C(C#N)c2nc3ccccc3nc2N2CCCC2)cc1C", "note": "(centres undefined)", "Potency": "31.6 µM (active)"}, {"compound": "CCOc1ccc(-c2nnc3ccc(SC)nn23)cc1", "activity change, negative = inhibition": "-6.07% (inactive)"}, {"compound": "CC1C(c2ccccc2)=[N+]([O-])C2(CCCC2)N1O", "note": "(centres undefined)", "activity change, negative = inhibition": "-1.86% (inactive)"}, {"compound": "C[C@@H]1O[C@@H](OC[C@H]2O[C@@H](Oc3c(-c4cccc(O)c4O)oc4cc(O)cc(O)c4c3=O)[C@H](O)[C@@H](O)[C@@H]2O)[C@H](O)[C@H](O)[C@H]1O", "activity change, negative = inhibition": "-17.4% (inactive)"}, {"compound": "COc1cc(OC)c2c(c1Cl)OC1(C2=O)C(O)=CC(=O)CC1C", "note": "(centres undefined)", "activity change, negative = inhibition": "3.09% (inactive)"}, {"compound": "Cc1ccccc1CN1CCN(CC(=O)NCc2ccccn2)C1=O", "activity change, negative = inhibition": "1.1% (inactive)"}, {"compound": "Cn1c(=NC(=O)CSCC(=O)N2CCCCC2)sc2ccccc21", "activity change, negative = inhibition": "-7.16% (inactive)"}, {"compound": "CCC(=O)Nc1ccc(C(=O)Nc2ccc3c(c2)C(=O)N(CC2CCCO2)C3=O)cc1", "note": "(centres undefined)", "Potency": "31.6 µM (active)"}, {"compound": "CCc1ccc(N2CC(C(=O)NC3=NCCS3)CC2=O)cc1", "note": "(centres undefined)", "activity change, negative = inhibition": "5.64% (inactive)"}, {"compound": "CCCn1c(=NC(C)=O)c(C(=O)OCC)cc2c(=O)n3ccccc3nc21", "Potency": "20 µM (active)"}, {"compound": "COc1cccc(N2CC(C(=O)Nc3c(C)cccc3C)CC2=O)c1", "note": "(centres undefined)", "activity change, negative = inhibition": "-4.93% (inactive)"}]}]}
